Data from PubChem BioAssay (NCI).
The panel holds about 83,000 compounds, 20% with a hit somewhere; the sample as a whole holds those more often.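 The endpoint reported here, percent growth, reads 100 for growth as untreated, 0 for no net growth and -100 for all cells dead.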 Values without a mark were called inactive. Calls of active or inactive are those of the source. How the source made its calls: active means growth percent below 10; inactive means the rest.

Test system: 786-0 renal
Test: NCI-60 one-dose screen, 48 h (100 = growth as untreated, 0 = no growth, -100 = all killed)
Settings: 10 µM unless noted

| SMILES | growth |
| --- | --- |
| c1cc2[nH]ncc2cc1-c1nc2ccc3[nH]ncc3c2c2c1CCC2 | 49.7% |
| CCOC(=O)C1=C(C)NC(C)=C(C(=O)OCC)C1(C)C | 88.2% |
| CCOC(=O)c1ccc2c(c1)nc(-c1ccc(OCc3ccccc3)c(OC)c1)n2-c1cc(C(C)(C)C)[nH]n1 | 98.7% |
| O=C1/C(=C/c2ccc(Cl)cc2)CN(C(=O)CCN2CCC(=NO)CC2)C/C1=C\c1ccc(Cl)cc1 | -76.9% (active) |
| Cc1ccc(S(=O)(=O)NCCNc2cc(-c3cn(C(C)(C)C)nc3-c3cccc(O)c3)ccn2)cc1 | 68.5% |
| CC(C)CC1NC(C)(C)CO1 (stereo unspecified) | 109% |
| Cc1ccc(C(=O)C2=Cc3cc4ccccc4n3Cc3cnnn32)cc1 | 94.6% |
| Brc1ccc(-c2[nH]ncc2-c2c[nH]c3ccccc23)cc1 | 102% |
| CCn1c2ccccc2c2cc(NC(=O)Nc3ccc([N+](=O)[O-])cc3C)ccc21 | 38.9% |
| N=c1ccc2nc3ccc(N)cc3sc-2c1 | 59.1% |
| CCOC(=O)/C(C#N)=C1/C(=O)Nc2ccccc21 | 124% |
| O=[N+]([O-])c1ccc(Sc2ncccn2)c([N+](=O)[O-])c1 | 61.3% |
| O=C(O)C1CCCN1 (stereo unspecified) | 103% |
| OCc1ncc(-c2ccccc2)s1 | 60% |
| Oc1ccc2cc(Br)ccc2c1-c1c(O)ccc2cc(Br)ccc12 | 77.8% |
| COc1ccc(/C=C2\Oc3cc(OCCCN4CCCC4)ccc3C2=O)c(OC)c1 | 89.4% |
